{"source": "paper PMC12136788", "binders": {"B1": {"name": "chr4:113382420:113382521:+|3pUTR|ENSG00000145362|msi1|FALSE|bound_elsewhere (ssRNA)", "RNA": "GGGAGUUCUACAGUCCGACGAUCUCUUCAGGUCUUUAGAUCUUGGACAAGUUGGCAGGGUAUUUUAAAAGCUAUAACUACUGUAGUUUUCCAGUUUUCAUUGCUGCUUUAGCAAACCACGCUGUCUUACAGUGGUACUUUCUUCAACAGAGGAUUGAGCAUCA"}, "B2": {"name": "chr2:171482635:171482736:+|3pUTR|ENSG00000115827|unk|FALSE|unique (ssRNA)", "RNA": "GGGAGUUCUACAGUCCGACGAUCCAAGAGUGUUUCAGAAUAGGAUGUCUUAAGACUUCAGUCAUGUCAGAGAUUUUUUUUUUUAGGUGAUUAUUGAGUUUCUCCUUCUCCUUUAAGUCAUCACCUUCCUUUUAUGAAAUGAUACAACAGAGGAUUGAGCAUCA"}, "B3": {"name": "chr9:104535772:104536723:-|CDS|ENSG00000204246|control|control|control (ssRNA)", "RNA": "GGGAGUUCUACAGUCCGACGAUCGACAAGCUCAUUUCUCUGUUUUAUGGGGUAGUGACACCCAUGCUGAAUCCUAUACUCUAUAGCUUGAGAAAUAAGGAUGUAAAAGCUGCUGUAAAAUAUUUGCUGAACAAAAAACCAAUUCAACAGAGGAUUGAGCAUCA"}, "B4": {"name": "chr8:23842113:23842214:-|3pUTR|ENSG00000159167|msi1|FALSE|unique (ssRNA)", "RNA": "GGGAGUUCUACAGUCCGACGAUCACUUUAGACAUUUUUGUGCCAUUAUAUUUGCAUUAUGUAUUUAUAAUUUAAAUGAUAUUUAGGUUUUUGGCUGAGUACUGGAAUAAACAGUGAGCAUAUCUGGUAUAUGUCAUUAUUUAUCAACAGAGGAUUGAGCAUCA"}, "B5": {"name": "ENSG00000112936:stop:overlap|stop_codon|ENSG00000112936|stop_codon|NA|stop_codon (ssRNA)", "RNA": "GGGAGUUCUACAGUCCGACGAUCGAUGCAGAGGGCAGAGCAUCUCUGUCACCAGCAUAAGGCCUUGUGCUGCGGAAACCCAGUAGGCUCCUGGAGGCCCUGGUCAGCUUGCUUGGAAUCCAGCAGGCAGCUGGGGCUGAGUGACAACAGAGGAUUGAGCAUCA"}, "B6": {"name": "ENSG00000170312:stop:overlap|stop_codon|ENSG00000170312|stop_codon|NA|stop_codon (ssRNA)", "RNA": "GGGAGUUCUACAGUCCGACGAUCGCAAAAUGGCACUGAAUCAUCCAUAUUUUAAUGAUUUGGACAAUCAGAUUAAGAAGAUGUAGCUUUCUGACAAAAAGUUUCCAUAUGUUAUAUCAACAGAUAGUUGUGUUUUUAUUGUUACAACAGAGGAUUGAGCAUCA"}, "B7": {"name": "chr2:69942770:69942871:+|3pUTR|ENSG00000059728|unk|FALSE|unique (ssRNA)", "RNA": "GGGAGUUCUACAGUCCGACGAUCUGUUUCCAGAUGUUUCUUUAUGUAAAUAUGACGCCAAUGUAAAUCCUGUGUCAAGAUCAUAGAGAAUGGUGCUUUUUACUACAGUUAGCACAUGCAUUUUUAGAAACUACUACAUGUUUUCAACAGAGGAUUGAGCAUCA"}, "B8": {"name": "ENSG00000114439:stop:overlap|stop_codon|ENSG00000114439|stop_codon|NA|stop_codon (ssRNA)", "RNA": "GGGAGUUCUACAGUCCGACGAUCUUCAUUGUAAAACAUUGUGCUUUACCUACUACCCUAGCCUUGUCUUUACCGAGGGAUGCUAGUGAGUCCAAGUGGUGGAAAAUAUAGACUGCAAACAAGUGCUUGUUGCCCCACACGGCCCAACAGAGGAUUGAGCAUCA"}, "B9": {"name": "ENSG00000117906:stop:overlap|stop_codon|ENSG00000117906|stop_codon|NA|stop_codon (ssRNA)", "RNA": "GGGAGUUCUACAGUCCGACGAUCAGUCCUUUAGGAAGCAUCAAUGUGGAGGUUUGGGGCUCCAUCCUCAGAGCCAGUCUGCUUAGCUUCACAUUUAGCUCCAGCACUUCACGGUUGUGUAACUUUGGCUUCACUUAAAGGACACAACAGAGGAUUGAGCAUCA"}, "B10": {"name": "chr12:104348774:104348848:+|3pUTR|ENSG00000198431|msi1_unk|total|mutant (ssRNA)", "RNA": "GGGAGUUCUACAGUCCGACGAUCCGUUGUCAAGUUUUCCCGGGUUGAAUUUUUUUCUUUUUUCUCCAUGGUGUUAAUGAUAUCCGAGAUGAAAAACGUCCGCAGUUGAUUUUUGUCCAAAAGCAAGUCAUGGCCCGAGUAUCCCAACAGAGGAUUGAGCAUCA"}, "B11": {"name": "chr10:62094764:62094865:+|3pUTR|ENSG00000150347|msi1|FALSE|unique (ssRNA)", "RNA": "GGGAGUUCUACAGUCCGACGAUCGAUGAACUCCCCAACCCACUGUGCCCCUCCCGCAACACUACCAGUAGACUUUAGAACCAUAGUUAACUAAGUCUUUUACCUCUGAGAUACUUAAUUCUGGGAAAAUUGGUGACAAUUUUCCAACAGAGGAUUGAGCAUCA"}, "B12": {"name": "chr18:68676332:68676434:-|3pUTR|ENSG00000166479|msi1_unk|FALSE|overlapping (ssRNA)", "RNA": "GGGAGUUCUACAGUCCGACGAUCAUCAAGAUUAUGAGGUUAAAAAUAAUGUGGUUUUAUAUAGCAUAGUGGUUUUAUUUUGUUAGUUAUUUUUAAAGGAGAAGAAAUGUUACUUUUUAACUUUAUACUCAGUUGCAUUAUCAUCAACAGAGGAUUGAGCAUCA"}, "B13": {"name": "chr2:99394746:99394872:+|CDS|ENSG00000158417|unk|FALSE|unique (ssRNA)", "RNA": "GGGAGUUCUACAGUCCGACGAUCGAUGUGAGAAUUGAACGAGAUGCACAAGAAAUGGCUGAUAGUUUAGGAGUUAGAAUUUUUAGUGCAGAAAUUAUUUAUCAUUUAUUUGAUGCCUUUACAAAAUAUAGACAAGACUACAAGCAACAGAGGAUUGAGCAUCA"}, "B14": {"name": "chr15:100649042:100649144:+|3pUTR|ENSG00000183475|unk|FALSE|unique (ssRNA)", "RNA": "GGGAGUUCUACAGUCCGACGAUCUACCUCUGCUUUUCUUUUGCUGUGCUCUUGUUUUUAACUUAUUUUUUUUUUAACAACUGUAGUACACUACCCUGAGACACUGCAUCUCGAUUUCUAUCUCUAGUUAGAGUUGUACUUUUACAACAGAGGAUUGAGCAUCA"}, "B15": {"name": "chrX:115010634:115010735:-|CDS|ENSG00000123496|msi1|FALSE|unique (ssRNA)", "RNA": "GGGAGUUCUACAGUCCGACGAUCUGGAUCAUCAGAGAACAAGCCUAUCAGAUCCAGUUAUUUCACUUUUCAGCUUCAAAAUAUAGGUGAUGUAAACCAACAAACAACUUCAAAUUCAUUGUUUCUAGUUUAGGCCAUUUACAACAACAGAGGAUUGAGCAUCA"}, "B16": {"name": "chr16:21983864:21984660:-|three_prime_utr|ENSG00000155714|control|control|control (ssRNA)", "RNA": "GGGAGUUCUACAGUCCGACGAUCAAAGAAAAUUGAGCUGGCAAAAGAUGAAUCUUUCACAAGCAGUGAUGAUAAUGAAAAUGUAGAUUUAGAUAAAAGACUUCAAUAUUAUAGAUAUCCGUGGUCAACUGUGCAUCACCCUGCCAACAGAGGAUUGAGCAUCA"}, "B17": {"name": "chr18:55223968:55224079:-|3pUTR|ENSG00000196628|unk|FALSE|unique (ssRNA)", "RNA": "GGGAGUUCUACAGUCCGACGAUCUAUAAAGCUUUGUUUGUCUAGUGCUCUUUUGCUAUAAAAUAGACUGUAGUACACCCUAGUAGGAAAAAAAAAAAACUAAAUUUAAAAAUAAAAAAUAUAUUUGGCUUAUUUUUCGCAGGACAACAGAGGAUUGAGCAUCA"}, "B18": {"name": "chr12:95514132:95514176:+|3pUTR|ENSG00000111142|msi1_unk|FALSE|overlapping (ssRNA)", "RNA": "GGGAGUUCUACAGUCCGACGAUCCUUUUAAAUGCUAACUGUUUUUCCCCUUCCUGUCUAGGAAAAUGCUAUAAAGCUCAAAUUAGUUAGGAAUGACUUAUACGUUUUGUUUUGAAUACCUAAGAGAUACUUUUUGGAUAUUUACAACAGAGGAUUGAGCAUCA"}, "B19": {"name": "chr22:49888080:49888186:+|3pUTR|ENSG00000100426|unk|FALSE|unique (ssRNA)", "RNA": "GGGAGUUCUACAGUCCGACGAUCUGGCUUAUUAACAGGGAAGAAGCUUGUUAUAUUCCAGUUGUAAGAAUAGCCUUAGUGUUUAGAUUUUUUUAUGAUAGGGAAGAUGCGGCCAUCACUGGGAUAUUUUCAAAUCCCAAGGACCAACAGAGGAUUGAGCAUCA"}, "B20": {"name": "chr3:98797553:98797658:-|3pUTR|ENSG00000057019|msi1|FALSE|unique (ssRNA)", "RNA": "GGGAGUUCUACAGUCCGACGAUCAUUUCAUUCAUUGAAGAAUCAAUACAUAUUUUGUUUCAAAAUGUUUGAAACAAAAGACAUAGAUGGUAGACUUUUAUUAAAACAUAUAUGGAUGUGGAAAGCACAUAUAUUAAUGCAGUCCAACAGAGGAUUGAGCAUCA"}, "B21": {"name": "chr4:65323451:65323552:-|3pUTR|ENSG00000145242|msi1|FALSE|unique (ssRNA)", "RNA": "GGGAGUUCUACAGUCCGACGAUCAUCAAGAAAAAGUACAAUACAGGGUGUAUAUUUAUUUUUUGUGUUAUAAAGUUUACUUUUAGUUGCUCUUCUAGAGAUUAUUAGGUAAUAAAUGUGUAUAUACUGUAUAAUUUGCAAUAUCAACAGAGGAUUGAGCAUCA"}, "B22": {"name": "chr1:42278343:42278454:-|CDS|ENSG00000198815|unk|FALSE|bound_elsewhere (ssRNA)", "RNA": "GGGAGUUCUACAGUCCGACGAUCAAAAAGAAAAUGACUUUAAGUGAAAUUUAUCAGUGGAUUUGUGAUAACUUCCCAUAUUAUAGAGAGGCUGGCAGUGGUUGGAAGGUAAGGAUUUUAUUUAAAUUAUUACUUUUAUGAAGUCAACAGAGGAUUGAGCAUCA"}, "B23": {"name": "chr18:54155150:54155251:-|3pUTR|ENSG00000134046|unk|FALSE|unique (ssRNA)", "RNA": "GGGAGUUCUACAGUCCGACGAUCUUUCCACUGGCUUUUGCCUGUAAGAAAAAAAAUGUACCCGAGCACAUAGAGCUUUUUAAUAGCACUAACCAAUGCCUUUUUAGAUGUAUUUUUGAUGUAUAUAUCUAUUAUUCAAAAAAUCAACAGAGGAUUGAGCAUCA"}}, "note": "The full ranking holds about 5,800 sequences; the median of “enrichment r” is about 0.68, and the highest 2% start at about 11. What follows is part of a selection rich in the highest values, with near analogues and random picks from the rest."}
{"target": "T1, UNK ZnF1-6 (called full-length) (human, UniProt Q9C0B0 30-357)", "T1 sequence": "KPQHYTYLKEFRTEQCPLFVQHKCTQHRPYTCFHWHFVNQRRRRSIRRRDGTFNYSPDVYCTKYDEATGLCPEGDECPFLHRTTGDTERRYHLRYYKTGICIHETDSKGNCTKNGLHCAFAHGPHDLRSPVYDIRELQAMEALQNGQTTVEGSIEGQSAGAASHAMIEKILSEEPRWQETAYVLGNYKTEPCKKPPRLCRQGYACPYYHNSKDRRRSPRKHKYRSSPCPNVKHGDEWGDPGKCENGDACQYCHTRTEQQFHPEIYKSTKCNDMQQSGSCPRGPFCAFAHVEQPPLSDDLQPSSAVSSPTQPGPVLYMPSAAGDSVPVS", "assay": "nsRBNS (natural sequence RNA bind-n-seq); RBNS binding buffer (assumed for nsRBNS): 25 mM Tris pH 7.5, 150 mM KCl, 3 mM MgCl2, 0.01% Triton X-100, 500 ug/ml BSA, 20 U/ml SUPERase-In, 4 C; UNK is unkempt and MSI1 is Musashi-1; names of the RNAs are library labels; protein concentration not given here; high values mean tight binding", "units": {"binding signal": "enrichment R"}}
{"binder": "B1", "binding signal": 0.392}
{"binder": "B2", "binding signal": 1.03}
{"binder": "B3", "binding signal": 0.451}
{"binder": "B4", "binding signal": 3.25}
{"binder": "B5", "binding signal": 0.329}
{"binder": "B6", "binding signal": 0.706}
{"binder": "B7", "binding signal": 0.538}
{"binder": "B8", "binding signal": 0.604}
{"binder": "B9", "binding signal": 0.657}
{"binder": "B10", "binding signal": 0.359}
{"binder": "B11", "binding signal": 3.7}
{"binder": "B12", "binding signal": 48.4}
{"binder": "B13", "binding signal": 15.9}
{"binder": "B14", "binding signal": 5.29}
{"binder": "B15", "binding signal": 0.759}
{"binder": "B16", "binding signal": 2.22}
{"binder": "B17", "binding signal": 39.5}
{"binder": "B18", "binding signal": 2.63}
{"binder": "B19", "binding signal": 11.3}
{"binder": "B20", "binding signal": 1.11}
{"binder": "B21", "binding signal": 3.94}
{"binder": "B22", "binding signal": 3.38}
{"binder": "B23", "binding signal": 5.14}
